We go through eight compounds from PubChem BioAssay (NCI).

About 83,000 compounds went through this panel and 20% of them were active in at least one assay; those are over-represented in the sample as a whole.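 Single-concentration screen, 48 h exposure, 96-well plates. Endpoint: percent growth. Below 10 = active.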 Unmarked numbers belong to inactive results. Active and inactive are the calls of the source.

Common to all, as to experiment: NCI-60 one-dose screen, 48 h (100 = growth as untreated, 0 = no growth, -100 = all killed)
In experiment [1] the test system is HCT-15 colon. The following applies: 10 µM unless noted.
Experiment [2] deals with HT29 colon. Conditions: 10 µM unless noted.
The subject of experiment [3] is SNB-75 CNS. The following applies: 10 µM unless noted.
For experiment [4], the system named is SNB-19 CNS. Conditions: 10 µM unless noted.
For experiment [5], the system named is U251 CNS. The following applies: 10 µM unless noted.
In experiment [6] the test system is SK-MEL-5 melanoma. The following applies: 10 µM unless noted.
Experiment [7] has as its system UACC-62 melanoma. The following applies: 10 µM unless noted.
Experiment [8] concerns SK-MEL-28 melanoma. The following applies: 10 µM unless noted.
In experiment [9] the test system is SK-MEL-2 melanoma. Conditions: 10 µM unless noted.
The subject of experiment [10] is EKVX NSCLC. Conditions: 10 µM unless noted.
The subject of experiment [11] is SN12C renal. The following applies: 10 µM unless noted.
Experiment [12] has as its system UO-31 renal. The following applies: 10 µM unless noted.
For experiment [13], the system named is TK-10 renal. Conditions: 10 µM unless noted.
Experiment [14] has as its system ACHN renal. Conditions: 10 µM unless noted.
Experiment [15] has as its system CAKI-1 renal. The following applies: 10 µM unless noted.
Experiment [16] concerns MOLT-4 leukemia. Conditions: 10 µM unless noted.
The test system of experiment [17] is PC-3 prostate. The following applies: 10 µM unless noted.
For experiment [18], the system named is A498 renal. Conditions: 10 µM unless noted.
The test system of experiment [19] is CCRF-CEM leukemia. Conditions: 10 µM unless noted.
Experiment [20] has as its system LOX IMVI melanoma. Conditions: 10 µM.

With `COc1cc(OC)c2c3nc4cc(C)c(C)cc4nc3n(CCN(C)C)c2c1`, the growth in experiment [1] was -27.9% (active); in experiment [2], 49.9%; in experiment [3], 78.3%; in [4] it was 70.5%; in experiment [5], 87.7%; in experiment [6] it was 69.8%. For the same compound, the growth in [7] was 99.1%; in experiment [8], 66.5%; in experiment [9], 101%; in experiment [10], 89.9%; in [11] it was -48.8% (active); in [12] it was -68.6% (active). Moreover, the growth was 147% in [13], 47.3% in experiment [14], 50.5% in experiment [15] and 10.4% in experiment [16].
For `COc1ccc2[nH]cc(-c3nnc(N)nc3-c3c[nH]c4ncc(Br)cc34)c2c1`, the growth was 90.8% in experiment [1]; 96.7% in experiment [2]; 93.5% in experiment [3]; 91% in [4]; 110% in experiment [17]; 91.1% in experiment [6]. Further, the growth in [7] was 80.1%; in experiment [8] it was 98.9%; in experiment [9] it was 104%; in [10], 82.6%; in experiment [11], 77.1%; in [12] it was 65.9%. For the same compound, the growth was 59% in [14]; 70% in experiment [15]; 87.7% in experiment [18]; 88.9% in experiment [19]; 70.8% in experiment [16].
Take `COCOc1cc2oc(C(=O)N[C@@H](Cc3ccccc3)C(O)C(=O)NCc3ccccc3)c(C)c(=O)c2cc1OCOC` (stereo partly specified): the growth in experiment [1] was 94.4%; in experiment [2] it was 77.5%; in [3], 21.7%; in experiment [4], 47.3%; in experiment [17] it was 101%; in experiment [6] it was 49.9%. The growth was 63.6% in experiment [7]; 70.9% in experiment [8]; 79.7% in experiment [9]; 107% in experiment [10]; 51.9% in experiment [11]; 87.1% in [12]. For the same compound, the growth in experiment [13] was 63.2%; in experiment [14], 66.9%; in [15], 84.7%; in experiment [18] it was -35.2% (active); in experiment [19], 104%; in [16], 97.3%.
For the compound `O=C(CN1C(=O)/C(=C/c2ccccc2F)SC1=S)N1CCOCC1`, the growth in experiment [1] was 29.4%; in experiment [2], 87.1%; in experiment [3] it was 106%; in experiment [4], 91%; in [17], 95.1%; in [6], 93.9%. Further, the growth in experiment [7] is 76.2%; in [20] it was 38%; in experiment [8] it was 86.4%; in experiment [9] it was 99.1%; in experiment [10], 95.9%; in experiment [11] it was 72.6%. In addition, the growth in experiment [12] is 58.5%; in [13] it was 97.8%; in [14], 50.3%; in [15], 85.5%; in [18] it was 129%; in experiment [19], 41.9%. Further, the growth in [16] was 77.7%.
On to `O=c1onc(-c2cc3ccccc3nc2Cl)n1-c1cccc2ccccc12`, for which the growth in [1] is 21.6%; in experiment [2] it was 39.6%; in [3], 8% (active); in experiment [5] it was 54.8%; in experiment [17], 40.4%; in [6] it was 3.23% (active). Also, the growth in [7] is 29.9%; in experiment [20] it was 42%; in [8], 55.9%; in [9], 19.6%; in experiment [10], 29.5%; in experiment [12] it was 38.2%. Further, the growth in [13] was 78.6%; in experiment [14], 50.4%; in experiment [15], 29.1%; in experiment [18], 90.8%; in [19], 33%; in [16], 24.5%.
In the case of `CN(C)c1ccnc(NCCCSC(c2ccccc2)(c2ccccc2)c2ccccc2)c1`, the growth in [1] is 10.7%; in [2], -51.8% (active); in experiment [3], 63.1%; in experiment [5] it was 6.61% (active); in experiment [17], 7.71% (active); in [6], -98.4% (active). For the same compound, the growth is 28.6% in [7]; 47.9% in [20]; -77.3% (active) in [8]; 43% in experiment [9]; 35.5% in experiment [10]; 28.9% in experiment [12]. The growth in experiment [13] is 74.4%; in experiment [14] it was 53.3%; in experiment [15], 30.8%; in [18], 89.6%; in [19], -26.3% (active); in experiment [16], -8.29% (active).
For the compound `CC(=O)OC[C@@]1(C)C2CC[C@]3(C)C(CC=C4C5CC(C)(C)CC[C@]5(C(=O)Nc5ccc(F)cc5)CC[C@]43C)[C@@]2(C)C[C@@H](OC(C)=O)[C@@H]1OC(C)=O` (stereo partly specified), the growth in experiment [1] was 33.8%; in experiment [2] it was 34.7%; in experiment [3], 54.4%; in [5] it was 40.3%; in experiment [17] it was 34.5%; in experiment [6], 8.24% (active). Further, the growth in experiment [7] is 30.3%; in experiment [20] it was 11.1%; in experiment [8], 58.6%; in experiment [9], 32.6%; in experiment [10], 28.1%; in experiment [12] it was 38.6%. Also, the growth in [13] is 56.5%; in experiment [14], 38.6%; in [18], 63.1%; in experiment [19], 29.8%; in experiment [16], 35%.
For `CC(C)Sc1nc(NCCc2c[nH]c3ccccc23)c(C#N)c(-c2ccc(F)cc2)n1`, the growth is 5.84% (active) in experiment [1]; -6.22% (active) in experiment [2]; 73% in experiment [3]; 20.7% in [5]; 15% in experiment [17]; 24.1% in experiment [6]. Besides, the growth in [7] is 58.8%; in experiment [20], -17.3% (active); in experiment [8], 71.1%; in experiment [9], 70.3%; in experiment [10] it was 32.7%; in [12], 44.8%. Moreover, the growth in experiment [13] is 96.3%; in [14], 51.7%; in [15], 42.7%; in experiment [18], 42.4%; in [19], 11.7%; in experiment [16], 12%.
